# Measured values reported in PubChem BioAssay (EPA / NIEHS).
# The source made the active and inactive calls. The calls were made as follows: active = hit-call score of the fitted dose curve at least 0.9, where 1 is the maximum; inconclusive = response in the unintended direction; inactive = score below 0.9.
# Biological target: Estrogen receptor beta (Homo sapiens) (UniProt Q92731)
# Assay: OT_ER_ERbERb_1440: Odyssey Thera (OT) 24-hour HEK293T Protein-Complementation Assay for Estrogen Receptor-beta/-beta Homodimer (AID 2283380);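 also: fluorescence gain from ER beta LBD homodimer complementation read by laser scanning cytometry; scored as signal increase over DMSO baseline for both agonists and antagonists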
# Summary of the method: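 HEK293T cells stably expressing human ER-beta LBD (aa 310-547) PCA homodimer pair, dosed 24 h; formaldehyde-fixed, Draq5-stained. Readout: increase in nuclear (agonist) or nuclear plus cytoplasmic (antagonist) fluorescence intensity versus DMSO, gain-of-signal fitting.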
# Sequence of Estrogen receptor beta (Homo sapiens) (Q92731 whole entry, looked up, the tested form may be a part): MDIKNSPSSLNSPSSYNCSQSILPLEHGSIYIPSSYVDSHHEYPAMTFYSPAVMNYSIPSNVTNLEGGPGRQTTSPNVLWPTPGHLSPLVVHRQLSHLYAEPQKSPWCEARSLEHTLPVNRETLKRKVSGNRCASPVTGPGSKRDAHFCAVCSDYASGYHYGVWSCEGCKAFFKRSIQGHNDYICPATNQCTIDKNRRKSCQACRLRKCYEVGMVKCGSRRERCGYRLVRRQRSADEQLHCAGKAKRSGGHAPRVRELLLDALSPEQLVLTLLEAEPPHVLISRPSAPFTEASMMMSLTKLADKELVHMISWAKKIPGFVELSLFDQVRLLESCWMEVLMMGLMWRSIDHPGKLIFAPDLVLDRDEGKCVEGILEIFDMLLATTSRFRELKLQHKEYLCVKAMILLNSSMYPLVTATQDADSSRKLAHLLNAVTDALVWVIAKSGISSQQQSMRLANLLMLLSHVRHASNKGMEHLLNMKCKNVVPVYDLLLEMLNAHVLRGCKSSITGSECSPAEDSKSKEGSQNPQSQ
SMILES,outcome,AC50
CCOC(OCC)OCC,inactive,–
CC(C)(C)c1cc(Cc2cc(C(C)(C)C)c(O)c(C(C)(C)C)c2)cc(C(C)(C)C)c1O,inactive,–
CC(C)Nc1ccc(NC(C)C)c2c1C(=O)c1ccccc1C2=O,–,19.1 µM (active)
CCN=C1C=CC(=C(c2ccc(N(CC)CC)cc2)c2ccc(N(CC)CC)cc2)c2ccccc21,inactive,–
CCc1cc(Cc2cc(CC)c(N)c(CC)c2)cc(CC)c1N,inactive,–
CCCCC(CC)COC(=O)c1ccc(N(C)C)cc1 (stereo not given),inactive,–
CCOC(=O)C1CC(=O)C(=C(O)C2CC2)C(=O)C1 (stereo not given),inactive,–

# Biological target: Estrogen receptor (Homo sapiens) (UniProt P03372)
# Assay: OT_ERa_GFPERaERE_0120: Odyssey Thera (OT) 2-hour HeLa Transcription Induction Assay for Estrogen Receptor (AID 2283382)
# Summary of the method: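 Cells (human cervical HeLa) receive compound, incubate 2 hours, then are imaged for fluorescent reporter induction. Images are quantified by high content analysis, and activity is fitted as gain of signal against DMSO.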
# Sequence of Estrogen receptor (Homo sapiens) (P03372 whole entry, looked up): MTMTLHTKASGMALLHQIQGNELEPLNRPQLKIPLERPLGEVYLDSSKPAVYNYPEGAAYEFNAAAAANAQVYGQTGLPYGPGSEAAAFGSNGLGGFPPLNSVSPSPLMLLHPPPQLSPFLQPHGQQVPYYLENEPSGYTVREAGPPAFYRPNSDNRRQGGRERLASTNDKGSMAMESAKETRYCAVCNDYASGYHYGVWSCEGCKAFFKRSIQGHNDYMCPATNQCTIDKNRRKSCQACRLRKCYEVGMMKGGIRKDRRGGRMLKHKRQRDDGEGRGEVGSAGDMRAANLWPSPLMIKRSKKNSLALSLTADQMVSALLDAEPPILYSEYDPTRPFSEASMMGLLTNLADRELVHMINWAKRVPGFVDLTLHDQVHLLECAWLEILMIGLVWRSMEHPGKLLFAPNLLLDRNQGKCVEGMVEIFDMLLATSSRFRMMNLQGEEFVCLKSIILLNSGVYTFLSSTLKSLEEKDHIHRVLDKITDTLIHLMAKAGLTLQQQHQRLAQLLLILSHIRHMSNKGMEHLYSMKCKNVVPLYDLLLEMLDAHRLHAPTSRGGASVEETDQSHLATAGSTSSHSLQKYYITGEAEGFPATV
SMILES,AC50,outcome
CCCCOC(=O)C(C)O (stereo not given),2.95 µM (active),–
CCOC(OCC)OCC,–,inactive
CCCCOC(=O)[C@H](C)O,–,inactive
CC(C)(C)c1cc(Cc2cc(C(C)(C)C)c(O)c(C(C)(C)C)c2)cc(C(C)(C)C)c1O,–,inactive
CC(C)Nc1ccc(NC(C)C)c2c1C(=O)c1ccccc1C2=O,–,inactive
CCN=C1C=CC(=C(c2ccc(N(CC)CC)cc2)c2ccc(N(CC)CC)cc2)c2ccccc21,–,inactive
Cc1ccc([N+](=O)[O-])c(C)c1,–,inactive
N#Cc1ccccc1O,–,inactive
CCc1cc(Cc2cc(CC)c(N)c(CC)c2)cc(CC)c1N,–,inactive
CC(=O)CCC(C)C,–,inactive
CC(C)OC=O,–,inactive
CCCCC(CC)COC(=O)c1ccc(N(C)C)cc1 (stereo not given),–,inactive
CCOC(=O)C1CC(=O)C(=C(O)C2CC2)C(=O)C1 (stereo not given),–,inactive
